Assay outcomes: PubChem BioAssay, National Center for Advancing Translational Sciences (NCATS)
Only a selection was taken, and hits are over-represented in it overall.
KDM5B inh: KDM5B demethylase inhibition; Q9UGL1; KDM5B demethylase, FDH-coupled NADH fluorescence (FDH is formaldehyde dehydrogenase); Potency, µM (doses to about 57.7 µM), hits mostly inhibitors; hit rate 2.6% among 220,000; active = well fitted inhibition curve with a large enough effect; also: 0% is about no effect; nearly all actives have a fitted effect of over 70% in size
Target sequence (Q9UGL1 whole entry, looked up): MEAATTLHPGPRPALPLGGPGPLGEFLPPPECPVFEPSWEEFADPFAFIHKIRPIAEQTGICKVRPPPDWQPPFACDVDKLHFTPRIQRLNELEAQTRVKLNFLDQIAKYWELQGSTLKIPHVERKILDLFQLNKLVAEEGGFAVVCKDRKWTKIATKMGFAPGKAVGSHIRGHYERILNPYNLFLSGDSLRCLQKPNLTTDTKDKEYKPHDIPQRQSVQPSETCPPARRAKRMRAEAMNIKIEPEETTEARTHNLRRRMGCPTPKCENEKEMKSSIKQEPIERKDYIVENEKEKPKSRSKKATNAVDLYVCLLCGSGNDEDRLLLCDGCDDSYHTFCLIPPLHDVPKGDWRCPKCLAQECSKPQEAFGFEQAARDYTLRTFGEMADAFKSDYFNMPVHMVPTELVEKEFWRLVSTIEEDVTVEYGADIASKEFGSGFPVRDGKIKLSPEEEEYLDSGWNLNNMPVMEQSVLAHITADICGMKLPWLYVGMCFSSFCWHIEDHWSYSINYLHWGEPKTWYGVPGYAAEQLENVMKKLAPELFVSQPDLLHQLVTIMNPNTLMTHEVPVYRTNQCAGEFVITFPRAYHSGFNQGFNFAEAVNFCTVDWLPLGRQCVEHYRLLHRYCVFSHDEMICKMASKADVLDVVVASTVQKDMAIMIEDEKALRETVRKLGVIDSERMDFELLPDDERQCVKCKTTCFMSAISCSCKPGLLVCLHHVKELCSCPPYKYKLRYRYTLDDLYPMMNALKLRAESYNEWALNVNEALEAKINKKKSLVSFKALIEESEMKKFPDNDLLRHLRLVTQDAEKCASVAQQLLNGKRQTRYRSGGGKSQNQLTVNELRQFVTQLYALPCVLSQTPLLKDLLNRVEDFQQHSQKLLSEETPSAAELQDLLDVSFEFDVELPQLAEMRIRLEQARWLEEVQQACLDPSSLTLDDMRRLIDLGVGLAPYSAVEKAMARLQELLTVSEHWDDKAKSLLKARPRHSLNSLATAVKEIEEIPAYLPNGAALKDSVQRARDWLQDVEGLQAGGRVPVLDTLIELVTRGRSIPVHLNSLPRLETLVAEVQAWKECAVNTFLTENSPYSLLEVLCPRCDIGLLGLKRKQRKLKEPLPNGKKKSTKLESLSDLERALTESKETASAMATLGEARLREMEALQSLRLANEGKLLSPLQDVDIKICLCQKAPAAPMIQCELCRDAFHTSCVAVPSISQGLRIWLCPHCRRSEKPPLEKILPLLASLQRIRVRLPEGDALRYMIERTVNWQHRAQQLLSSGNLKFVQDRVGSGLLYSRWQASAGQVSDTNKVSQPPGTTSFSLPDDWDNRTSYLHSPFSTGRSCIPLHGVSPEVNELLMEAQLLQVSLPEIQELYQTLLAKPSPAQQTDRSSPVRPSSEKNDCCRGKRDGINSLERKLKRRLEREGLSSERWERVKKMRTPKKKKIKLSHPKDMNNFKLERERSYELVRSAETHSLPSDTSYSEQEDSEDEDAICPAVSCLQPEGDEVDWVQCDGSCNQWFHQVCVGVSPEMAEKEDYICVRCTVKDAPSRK
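Here, H3K4me3 peptide (12.5 µM in substrate mix) is demethylated by KDM5BΔAP, 200 nM final, after 10 min compound exposure. Formaldehyde product is coupled through FDH (0.25 U/mL in mix) to NADH fluorescence; 30-min ΔRFU feeds dose-response curves.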
* hit, by the source's call; i = inactive. Potency is read from the fitted curve at half-maximal effect.

SMILES	KDM5B inh
CC1(C(=O)N2CCC(c3ccccc3)CC2)CCc2cnc(N3CCOCC3)nc21 (stereo not given)	31.6µM*
O=C(c1nccc2ccccc12)N1CCC(c2noc(C3CC3)n2)C1 (stereo not given)	i
CCCNc1c(NC(=O)Nc2ccc(C)c(C)c2)c(=O)oc2ccccc12	i
CSc1ccccc1NC(=O)c1ccc2c(c1)NC(=O)CO2	i
COCc1ccc2c(c1)c(OC(C)(C)C(=O)Nc1ccccn1)nn2Cc1cccc(OC)c1	i
N#CC(C(=O)CCc1ccccc1)C(=O)NC1CCCCC1 (stereo not given)	i
COc1ccc(CCNC(=O)CSc2nc(Cl)nc3nc[nH]c23)cc1OC	i
COc1ccccc1CNC(=O)C1CC(=O)N(c2n[nH]c3ccccc23)C1 (stereo not given)	i
Cc1ccccc1CC(=O)N[C@@H]1CN(S(C)(=O)=O)C[C@H]1CN(C)C	i
Cc1ccccc1CN1Cc2nc(-c3cnn(Cc4ccccc4)c3)ccc2OCC1=O	i
CC(=O)Nc1ccc(CN2CCC3(CC2)CC(=O)c2ccc(Cl)cc2O3)cc1	i
Cc1nc2scc(CC(=O)NCc3ccco3)n2c(=O)c1-c1cc(C)n(-c2ccccc2F)n1	28.2µM*
O=C(CCC[C@@H]1[C@H]2CCCN3CCC[C@@H](CN1Cc1ccccc1)[C@@H]23)Nc1cccnc1	i
CC1CCN(C(=O)CCc2nc3sc4c(c3c(=O)[nH]2)CCCCC4)CC1	i
O=c1n(-c2ccc(F)cc2F)nc2n1CCN([S+](=O)([O-])c1cccc(C(F)(F)F)c1)C2	i
O=C(O)COc1ccc(-c2nccc3c2C(=O)N(Cc2ccccc2)CC(COc2ccc(Cl)cc2)O3)cc1 (stereo not given)	i
CCCCn1nc(C(=O)Nc2nc(C)cs2)c2ccccc2c1=O	i
COc1ccc(S(=O)(=O)N2CCc3nn(CC4CC4)c(=O)n3CC2)cc1Cl	i
Cc1cccc(OCCSC(C)C(=O)NC(C)(C)C)c1 (stereo not given)	i
CNC1CCc2nn(CC3CC3)c(=O)n2CC1 (stereo not given)	i
Cc1ccc(C2Cn3nnc(-c4noc(C5CCCCC5)n4)c3CO2)cc1 (stereo not given)	i
Cc1cc(NC(=O)CSc2nnnn2-c2cc(Cl)ccc2C)no1	i
O=C(O)C[C@@H]1CCN(C(=O)C2CCC2)C[C@@H]1CCN1CCN(c2ccc(F)cc2)CC1	i
O=C1Cc2c(-c3ccccc3)n[nH]c2CN1CCc1ccncc1	i
COc1cccc(CC(=O)N2CC[C@H](CO)[C@H](NC(=O)C3CC3)C2)c1	i
SMILES	KDM5B inh
COc1cccc(C(=O)N[C@@H]2CN(c3ccccn3)C[C@H]2CN(C)C)c1	28.2µM*
COc1ccccc1CC(=O)N1CCCc2ncc(C(=O)NCc3cccc(Cl)c3)cc21	i
COCC[C@]1(O)CCN(C(=O)CCc2nc(-c3ccco3)no2)C[C@H]1C	i
Cc1c(C(=O)N2CCC(c3nc4ccccc4o3)CC2)oc2cc(Br)ccc12	i
Cc1nc(C)c(C(=O)NCC2Cn3cccc3C(=O)N2Cc2ccccc2)s1 (stereo not given)	i
Cc1c(CN(C)C(=O)c2cc(-c3ccccc3)nc3ccc(Br)cc23)cnn1C	i
CCOc1ccc(Cn2c(=O)c3sccc3n(CC(=O)NCc3ccc4c(c3)OCO4)c2=O)cc1	i
Cc1ccc([S+](=O)([O-])N2CCCN(c3nc4ncccc4o3)CC2)cc1	i
CS(=O)(=O)c1ccc(CN2C[C@H](O)C[C@H]2c2nc(-c3cnccn3)no2)cc1	35.5µM*
CC[C@H]1CN(C(=O)C2CC2)CC[C@H]1CC(=O)O	i
COC(=O)CNC(=O)c1cccc(C)c1	i
CN(CC(=O)Nc1ccc(Cl)cc1)Cc1cc(F)cc2c1OCOC2	i
O=C(c1ccc2[nH]ccc2c1)N1CC[C@@H]2COCCN(Cc3cccnc3)[C@@H]2C1	i
COC(=O)CNC(=O)N1CCc2c(nc3cc(-c4ccccc4Cl)[nH]n3c2=O)C1	22.4µM*
Nc1c(Cl)cc(C23CC4CC(CC(C4)C2)C3)cc1Cl	i
C=C(C)Cn1c(N(CC)CC)nc2c1c(=O)n(C)c(=O)n2C	i
COc1ccc(-c2noc(CC3CCN(C(=O)C4CCN(C(=O)c5ccccc5)CC4)CC3)n2)cc1	i
O=C(NC1CCN(c2cc(-c3ccccc3)[nH]n2)CC1)c1ccc(Cl)cc1	i
O=C(CSc1n[nH]c(-c2ccccc2F)n1)Nc1ccc(N2CCCCCC2)cc1	i
O=C1c2cc(N3CCOCC3)nc(-c3cnc4[nH]ccc4c3)c2CN1CC(F)(F)F	31.6µM*
C[S+](=O)([O-])c1ccc(-c2nc(C(=O)NCCc3ccc(Cl)cc3)n3ccncc23)cc1	79.4µM*
Cc1cc(=O)n(CC(=O)Nc2ccc(Br)cc2F)c(N2CCC(C)CC2)n1	i
O=C1COc2ccc(-c3ccoc3)nc2CN1Cc1ccc(C(F)(F)F)cc1	35.5µM*
COCCC1(NS(C)(=O)=O)CCN(C(=O)c2ccc(OC)nc2)CC1	i
O=C(c1ncn[nH]1)N1CCN(c2cc(C3CC(O)C3)ncn2)CC1 (stereo not given)	i
SMILES	KDM5B inh
c1ccc2c(c1)C(=Nn1c3ccccc3c3ccccc31)c1ccccc1-2	i
CCN(CC)CCCn1c(-c2ccc(COc3cc(C)ccc3Cl)cc2)n[nH]c1=S	i
O=C(Nc1cccc(F)c1)N1CCC(Oc2ncccc2C(=O)N2CCOCC2)C1 (stereo not given)	i
COc1cc(CN2CCN(Cc3ccccc3C)CC2)cc(OC)c1O	i
COCC(=O)N(C1CCOCC1)C1CCN(C(=O)c2cc(Cl)ccc2F)CC1	i
Cn1c(CSc2ccccc2Cl)nc2c1c(=O)[nH]c(=O)n2C	i
O=C1NCCN2CC3(CCN(C(=O)Nc4ccc5c(c4)OCCO5)CC3)CC12 (stereo not given)	25.1µM*
CCC(C(=O)NCc1ccc(C)cc1)N1C(=O)CCn2nc(C)cc21 (stereo not given)	i
COc1ccc(Nc2nc(Nc3ccccc3)c3nccnc3n2)cc1Cl	i
COc1ccccc1CNC(=O)CS(=O)(=O)c1ccccc1	i
CN(C)C[C@@H]1CN(C)C[C@H]1NC(=O)c1cc(F)ccc1Cl	i
Cc1cc(C)cc(C(=O)NCc2nnc3ccc(-c4ccccc4)nn23)c1	25.1µM*
CN(C)C[C@@H]1CN(c2ccncn2)C[C@H]1NC(=O)Cc1c[nH]c2ccccc12	i
COc1ccccc1C(=O)Nc1ccnn1C1CCN(c2cnccn2)CC1	28.2µM*
COc1ccc(CN2CCn3c(nn(-c4ccc([N+](=O)[O-])cc4)c3=O)C2)cc1	31.6µM*
CNC(=O)N1C[C@@H](CN(C)C)[C@H](NC(=O)c2cccnc2)C1	i
CN(CCC(O)c1ccccc1)Cc1cn(-c2ccccc2)nn1 (stereo not given)	i
COc1ccc(C(=O)NCC2Cn3cccc3CN2Cc2cccnc2)cc1 (stereo not given)	12.6µM*
O=C1CC2CCCC(C1)N2C(=O)c1cncc(Br)c1	i
O=c1c2nc(-c3ccsc3)ccc2ncn1-c1ccc(F)cc1F	35.5µM*
